# Laboratory results from PubChem BioAssay (NCI).
# Compounds without any hit were thinned out: in the full panel of roughly 83,000, 20% have a hit.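 The test compound was applied at a single concentration to cells in 96-well plates for 48 hours, and percent growth was recorded.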 Values without a mark were called inactive. Active and inactive are the calls of the source. How the source made its calls: active means growth percent below 10; inactive means the rest.
# Key:
# Assay in all cases: NCI-60 one-dose screen, 48 h (100 = growth as untreated, 0 = no growth, -100 = all killed)
# Conditions in all cases: 10 µM unless noted
# HCT-15 colon = system: HCT-15 colon
# HT29 colon = system: HT29 colon
# SNB-75 CNS = system: SNB-75 CNS
# SNB-19 CNS = system: SNB-19 CNS
# U251 CNS = system: U251 CNS
# PC-3 prostate = system: PC-3 prostate
# SK-MEL-5 melanoma = system: SK-MEL-5 melanoma
# UACC-62 melanoma = system: UACC-62 melanoma
# LOX IMVI melanoma = system: LOX IMVI melanoma
# SK-MEL-28 melanoma = system: SK-MEL-28 melanoma
Compound,growth (HCT-15 colon),growth (HT29 colon),growth (SNB-75 CNS),growth (SNB-19 CNS),growth (U251 CNS),growth (PC-3 prostate),growth (SK-MEL-5 melanoma),growth (UACC-62 melanoma),growth (LOX IMVI melanoma),growth (SK-MEL-28 melanoma)
Nc1n[nH]c2cccc(C#Cc3cccc(C(=O)Nc4cc(C(F)(F)F)cc(C(F)(F)F)c4)c3)c12,70.4%,46.4%,91.5%,105%,84%,33%,73%,50%,41.2%,62.1%
O=C(NCCNc1nccc(Nc2ccc(S(=O)(=O)Nc3ccccn3)cc2)n1)c1cccc([N+](=O)[O-])c1,105%,90.6%,93.5%,112%,97.6%,94.2%,103%,100%,101%,107%
NC(N)=NCCCCCNc1noc(Cc2c[nH]c3cc(Br)ccc23)n1,102%,73.7%,37.6%,37.5%,21.6%,31.8%,68.1%,56.1%,70.5%,86.9%
O=C(N(c1ccccc1)c1ccccc1)n1cc(I)c2nc(Cl)nc(Cl)c21,30.6%,29.7%,35.1%,46.8%,24.2%,32.1%,63.9%,37.2%,31.1%,88.2%
Cc1ccc2c(n1)C(=O)C(Br)=C(C1CCCC1)C2=O,99.5%,109%,99.7%,98.1%,97.4%,89.9%,97.3%,98.5%,91.6%,117%
COC(=O)c1cc(N=C2NC(=O)/C(=C/C=C/c3ccccc3)S2)ccc1O,25.8%,10.7%,12.9%,30.4%,22.6%,30%,30.1%,33.6%,40.1%,65.4%
Cc1[nH]c(C(=O)Nc2ccccc2OC2CCNCC2)c(Cl)c1Cl,20.2%,-7.94% (active),-28.9% (active),33.4%,-4.3% (active),43.1%,-40.6% (active),-79.9% (active),-88.3% (active),18.9%
N#Cc1nc(-c2ccc(F)cc2)oc1S(=O)(=O)N1CCCCC1,-22.4% (active),32.3%,92%,96.5%,91.2%,92.1%,88.7%,94%,1.69% (active),102%
COc1ccc(-c2ccc(=O)oc2-c2cc(OC)c(OC)c(OC)c2)cc1O,12.1%,-24% (active),38.8%,25.3%,19.8%,36.9%,-55.5% (active),34.7%,17.8%,47.4%
CN1CCN(c2cc(Nc3cc(C4CC4)[nH]n3)nc(Nc3ccc(CC(=O)NCc4cccc(F)c4)cc3)n2)CC1,56.5%,8.1% (active),-56% (active),40%,26%,47.4%,68.6%,32.7%,-28.4% (active),25.8%
CCOC(=O)c1cc(C(=O)c2cc(OC)c(OC)c(OC)c2)n2ncccc12,24%,3.66% (active),34%,38.9%,14.8%,21.1%,25.9%,29.5%,42.5%,67.7%
CSc1nc(N)c(NS(=O)(=O)c2ccc(C(C)=O)cc2)c(=O)[nH]1,98.4%,103%,87.6%,107%,112%,102%,97.5%,98.3%,101%,104%
C#COc1cccc(Nc2c(C#N)cnc3ncc(NC(=O)CCl)cc23)c1,22.8% [6.25 µM],3.12% [6.25 µM] (active),54.2% [6.25 µM],11% [6.25 µM],-42.8% [6.25 µM] (active),19.6% [6.25 µM],47.7% [6.25 µM],37.5% [6.25 µM],-2.95% [6.25 µM] (active),50.8% [6.25 µM]
Cc1ccc(CNc2ccc3nc(CCC4CCCCC4)[nH]c3c2)cc1,12.7%,9.91% (active),79.7%,58.4%,29.8%,38.5%,-19.5% (active),32.9%,50.1%,38.5%
C=CC(=O)N1CCN(c2cccc(Oc3nccc(Nc4nnc(-c5ccc(Br)cc5)s4)n3)c2)CC1,40.3%,53.1%,69.3%,57.3%,56.8%,61.1%,42.7%,37%,59%,67.1%
CN1C(=O)/C(=C\c2c(Cl)cccc2Cl)c2ccccc21,67%,84.5%,61.3%,80%,88.4%,95%,86.5%,71.2%,82.5%,94.4%
COc1ccc(C2CC(c3ccc(Nc4nc(Nc5ccccc5)nc(Nc5ccccc5)n4)cc3)=NN2C(C)=O)cc1 (stereo not given),96.9%,101%,89.8%,88.7%,88.1%,86.4%,83.5%,94.3%,103%,109%
Cc1ccccc1/C=C/C(=O)c1cccc(OCCCCOc2cccc(C(=O)/C=C/c3ccccc3C)c2)c1,84.6%,86.8%,90.9%,93.5%,93%,100%,101%,74.8%,95.9%,95.2%
Cn1c(=O)cc2c3c(c(NCCCO)ccc31)C(=O)c1ccccc1-2,39.5%,23.1%,39.3%,47.3%,37.5%,45.2%,40.2%,40.4%,26.6%,71.4%
O=C(O)CCCN1C(=O)/C(=C/c2cn(-c3ccccc3)nc2-c2ccc([N+](=O)[O-])cc2)SC1=S,35.8%,87.1%,95.7%,48.9%,38.2%,56.4%,52.7%,47%,46.2%,49.4%
COc1ccc(/C=C/C(=O)c2cc3c(N)c(C(=O)Nc4cccc5ccccc45)sc3nc2C)cc1,44.1%,70.2%,53.6%,56.3%,45.3%,75.6%,68.9%,21.3%,60.1%,64.9%
O=C(NCCCl)Nc1ncccc1OCc1ccccc1,95%,94.5%,103%,103%,110%,99%,95.9%,92.5%,102%,108%
